Compound activity from PubChem BioAssay.
This excerpt belongs to a sample that is enriched for hits.
TDP1 cell noCPT: qHTS for Inhibitors of human tyrosyl-DNA phosphodiesterase 1 (TDP1): qHTS in cells in absence of CPT | DT40 Tdp1-/- hTDP1 cells, no CPT, ATP luminescence, 48 h | Potency, µM (highest dose often 46.2 µM), without a hit: top-dose activity change, negative = growth inhibition, usual class: inhibitors | hit rate 15% among 420,000 | AID 686978, 2013; also: potency is read from the fitted curve at half-maximal effect; nearly all actives have a fitted effect of over 55% in size
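Chicken DT40 Tdp1-/- cells complemented with human TDP1, screened without camptothecin (DMSO vehicle only), 400 cells/well. Compounds pin-transferred, cells incubated at 37 °C for at least 48 hr. Growth read as ATP-dependent luminescence (CellTiter-Glo, 30 min at RT).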
HT1080 IDH1KD tx: qHTS for induction of synthetic lethality in tumor cells producing 2HG: qHTS for the HT-1080-IDH1KD cell line; AID 686971, 2013; hit rate 2% among 360,000; HT-1080 IDH1 knockdown viability, ATP luminescence, 48 h; Potency, µM (doses to about 46.1 µM), for inactives: at the top dose activity, negative = toxicity, actives largely listed as cytotoxic;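 also: potency is read from the fitted curve at half-maximal effect; 0% = DMSO wells and -100% = cell-free medium wells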
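Knockdown cells (IDH1KD HT-1080) received compounds 2 h after plating at 750 cells/well and were kept 48 h at 37 °C in 5% FBS RPMI. A CellTiter-Glo luminescence read gave % activity for curve fitting.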
TDP1 cell CPT: qHTS for Inhibitors of human tyrosyl-DNA phosphodiesterase 1 (TDP1): qHTS in cells in presence of CPT; chicken DT40 Tdp1-/-;hTDP1 cells + 20 nM CPT, ATP luminescence, 48 h; hit rate 12% among 420,000; Potency, µM (titrated, usually from 46.2 µM), inactives show at the top dose activity change, negative = growth inhibition, hits mostly inhibitors; AID 686979, 2013; also: potency is read from the fitted curve at half-maximal effect; nearly all actives have a fitted effect of over 55% in size
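Cell growth measured by CellTiter-Glo luminescence after a minimum 48 h, 37 C compound exposure with 20 nM CPT in Tdp1-knockout DT40 cells stably expressing hTDP1, seeded 400/well; qHTS titration format.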
IL-1B inflam inh: qHTS for Inhibitors of Inflammasome Signaling: IL-1-beta AlphaLISA Primary Screen | THP-1 LPS/ATP IL-1B secretion, AlphaLISA, 16 h; stronger effect = lower value | activity change, % at 57.5 µM | hit rate 4.7% among 360,000 | AID 743279, 2014; in the data active = activity change below about -50%; inconclusive = mostly about -30% to -49%
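Secreted IL-1B measured by AlphaLISA bead assay after 16 h compound exposure of THP-1 cells; compounds (final up to 57.5 uM) added 1 h before LPS (250 ng/mL) and ATP (1.25 mM) stimulation; lower signal means less secretion.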
12-LOX inh: Primary qHTS assay for inhibitors of human arachidonate 12S-lipoxygenase (ALOX12): Round 2 | Polyunsaturated fatty acid lipoxygenase ALOX12 (Homo sapiens), P18054 | purified 12hLO, xylenol orange hydroperoxide absorbance | Potency, µM (highest dose often 108 µM), for inactives: top-dose activity change, negative = inhibition, actives largely listed as inhibitors | hit rate 1.1% among 580,000 | AID 1671190, 2021; also: potency is read from the fitted curve at half-maximal effect
Target sequence (P18054 whole entry, looked up): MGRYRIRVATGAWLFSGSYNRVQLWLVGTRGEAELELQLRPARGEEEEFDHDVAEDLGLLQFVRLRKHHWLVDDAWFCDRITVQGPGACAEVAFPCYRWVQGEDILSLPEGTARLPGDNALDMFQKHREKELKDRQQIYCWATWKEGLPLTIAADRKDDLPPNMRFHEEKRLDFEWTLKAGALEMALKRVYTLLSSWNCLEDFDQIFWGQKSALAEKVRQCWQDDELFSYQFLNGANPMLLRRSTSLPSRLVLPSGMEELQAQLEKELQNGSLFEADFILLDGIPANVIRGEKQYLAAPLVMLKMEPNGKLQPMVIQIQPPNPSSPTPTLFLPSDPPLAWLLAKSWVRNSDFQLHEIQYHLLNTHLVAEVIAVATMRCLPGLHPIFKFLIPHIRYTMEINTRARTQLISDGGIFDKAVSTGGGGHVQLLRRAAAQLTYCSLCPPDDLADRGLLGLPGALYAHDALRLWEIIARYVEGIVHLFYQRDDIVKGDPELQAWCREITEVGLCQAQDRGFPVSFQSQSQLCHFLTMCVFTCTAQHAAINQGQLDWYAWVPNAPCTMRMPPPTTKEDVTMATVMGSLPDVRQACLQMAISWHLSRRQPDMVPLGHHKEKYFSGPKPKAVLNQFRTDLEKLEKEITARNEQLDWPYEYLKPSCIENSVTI
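Purified human 12hLO (150 nM final) in 25 mM Hepes, 0.01% Triton X-100, pH 7.0 was preincubated 15 min at room temperature with compound. Then 40 uM arachidonic acid was added, 30 min. Hydroperoxide was read by Fe-XO absorbance ratio 573/405 nm.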
HT1080NT lethal: qHTS for induction of synthetic lethality in tumor cells producing 2HG: qHTS for the HT-1080-NT fibrosarcoma cell line | AID 686970, 2013 | HT-1080-NT fibrosarcoma viability, CellTiter-Glo ATP luminescence, 48 h | Potency, µM (titrated, usually from 46.1 µM), inactives show at the top dose activity, negative = less viability, most hits filed as cytotoxic | hit rate 1.6% among 360,000;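 also: NT is the 2HG producing partner of a matched IDH1 knockdown line; potency is read from the fitted curve at half-maximal effect; 0% = DMSO-treated cells and -100% = media-only wells without cells; nearly all actives have a fitted effect of over 55% in size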
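Fibrosarcoma NT cells, 750 per well in 5% FBS RPMI, were exposed to compound for 48 hours. Viability: CellTiter-Glo luminescence.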
* marks the source's active call; other numbers are inactive results; [ ] = another dose, or the depositor's remark. Unless noted, calls follow the shape of the dose curve; as a rule, active = well fitted curve in the direction sought with a large enough effect; inconclusive = small, poorly fitted or top-dose-only effect, or another doubt; inactive = no such curve, though single readings can be large; an effect the other way counts as inactive or inconclusive. Unless noted, % is scaled to controls: 0 for no effect and ±100 for the full control effect.

S=c1[nH]nc(-c2ccc(Br)o2)n1Cc1ccccc1 was read as TDP1 cell noCPT 21µM*, HT1080 IDH1KD tx inconclusive, TDP1 cell CPT inconclusive, IL-1B inflam inh -7, 12-LOX inh 1.6µM* and HT1080NT lethal -1%.
`O=C(CCc1cn(Cc2ccc(F)cc2)c2ccccc12)NCCc1ccc(Cl)cc1` gave TDP1 cell noCPT 18µM*, TDP1 cell CPT inconclusive and 12-LOX inh 0%.
For CC(=O)N1CCc2cc(S(=O)(=O)Nc3ccc(C)cc3)ccc21 the results were TDP1 cell noCPT inconclusive, HT1080 IDH1KD tx -7%, TDP1 cell CPT inconclusive, IL-1B inflam inh 33, 12-LOX inh 0% and HT1080NT lethal -12%.
Cc1[nH]nc2nc(SCC(=O)NCCC3=CCCCC3)n(-c3ccc(Br)cc3)c(=N)c12 was read as TDP1 cell noCPT 8.2µM*, HT1080 IDH1KD tx inconclusive, TDP1 cell CPT 12µM*, IL-1B inflam inh -4, 12-LOX inh -16% and HT1080NT lethal 21µM*.
`CCOC(=O)[C@]12CCCC=C1N(Cc1ccc(Cl)cc1Cl)C(=O)[C@H](CC(=O)NCc1ccc(C)o1)C2` gave TDP1 cell noCPT inconclusive, HT1080 IDH1KD tx inconclusive, TDP1 cell CPT inconclusive, IL-1B inflam inh -7, 12-LOX inh -14% and HT1080NT lethal inconclusive.
For COCCn1cnc2c1c(=O)n(CC(=O)OCc1cccc(F)c1)c(=O)n2Cc1ccccc1 the results were 12-LOX inh 60%.
CCOC(=O)c1ccc(NC(=O)CC2C(=O)N(c3ccc(C)cc3)C(=O)N2C2CCCC2)cc1 (stereo not given) was read as TDP1 cell noCPT 21µM*, TDP1 cell CPT inconclusive and 12-LOX inh -7%.
Screening COc1cc(C)c(NC(=S)Nc2ccc(C)c(Cl)c2)cc1OC returned TDP1 cell noCPT -24%, HT1080 IDH1KD tx 11%, TDP1 cell CPT 0%, IL-1B inflam inh -16, 12-LOX inh inconclusive and HT1080NT lethal 20%.
For O=C(N/N=C/c1ccccn1)c1cc(-c2ccc(Cl)cc2)nc2ccccc12 the results were TDP1 cell noCPT 8.2µM*, HT1080 IDH1KD tx -7%, TDP1 cell CPT 3.3µM*, IL-1B inflam inh -102*, 12-LOX inh -8% and HT1080NT lethal -6%.
`COc1cccc(CC(=O)N2CCC(Oc3ncccc3C(=O)N(C)C)C2)c1` (stereo not given) gave 12-LOX inh -11%.
`CCOc1cc(/C=C2/NC(=O)NC2=O)cc(Br)c1OC(C)C` gave 12-LOX inh -25%.
CC1=NN(C(N)=S)C(=O)C1N=Nc1ccc(C)c(Br)c1 (stereo not given) was read as TDP1 cell noCPT 16µM*, HT1080 IDH1KD tx -13%, TDP1 cell CPT 13µM*, IL-1B inflam inh 12, 12-LOX inh 204% and HT1080NT lethal -2%.
For COc1ccc2cc(C(=O)N3CCN(c4ccccc4F)CC3)c(C)nc2c1 the results were 12-LOX inh -3%.
`O=C(CCCN1C(=O)/C(=C\c2ccccc2)SC1=S)Nc1ccc(O)cc1C(=O)O` gave TDP1 cell noCPT -5%, HT1080 IDH1KD tx 4%, TDP1 cell CPT -14%, IL-1B inflam inh 4, 12-LOX inh inconclusive and HT1080NT lethal 7%.
Cc1ccccc1NNC(N)=S was read as TDP1 cell noCPT 23µM*, HT1080 IDH1KD tx 0%, TDP1 cell CPT 21µM*, IL-1B inflam inh inconclusive, 12-LOX inh inconclusive and HT1080NT lethal 0%.
O=C(NCCCN1CCCCC1)c1ccc2c(c1)sc1nc(-c3ccc(F)cc3)cn12 was read as TDP1 cell noCPT 2.3µM*, TDP1 cell CPT 4.1µM* and 12-LOX inh inconclusive.
Screening Cc1ccc(NC(=O)CNc2cc(S(=O)(=O)N3CCOCC3)ccc2NCC2CCCO2)cc1F (stereo not given) returned TDP1 cell noCPT inconclusive, HT1080 IDH1KD tx 2%, TDP1 cell CPT inconclusive, IL-1B inflam inh inactive, 12-LOX inh -18% and HT1080NT lethal -4%.
`CCCS(=O)(=O)c1nc(S(=O)(=O)c2ccc(C)cc2)c(NCc2ccccc2)s1` gave TDP1 cell noCPT inconclusive, TDP1 cell CPT -27% and 12-LOX inh -9%.
Screening COCCCN1C(=O)C(CC(=O)NCc2ccco2)CC(C(=O)N(C)C)=C1C (stereo not given) returned TDP1 cell noCPT 3%, HT1080 IDH1KD tx -1%, TDP1 cell CPT -6%, IL-1B inflam inh 23, 12-LOX inh 23% and HT1080NT lethal 1%.
`Cc1cccc(-c2nnc(NC(=O)c3ccc(Cl)cc3)o2)c1` gave TDP1 cell noCPT 10µM*, HT1080 IDH1KD tx inconclusive, TDP1 cell CPT 12µM*, IL-1B inflam inh 66, 12-LOX inh -13% and HT1080NT lethal inconclusive.
For CN(Cc1ccccc1)C(=O)CSc1ncnc2sc3c(c12)CCC3 the results were 12-LOX inh 2%.
`Cc1ccc(C)c(NC(=O)c2ccccc2O)c1` gave TDP1 cell noCPT 9.2µM*, HT1080 IDH1KD tx inconclusive, TDP1 cell CPT 8.2µM*, IL-1B inflam inh 6, 12-LOX inh 0% and HT1080NT lethal inconclusive.
`COc1cc(NC(=O)c2cccc(C)c2)ccc1NC(=O)c1cc2ccccc2o1` gave TDP1 cell noCPT 3.7µM*, HT1080 IDH1KD tx -14%, TDP1 cell CPT inconclusive, IL-1B inflam inh 21, 12-LOX inh 5% and HT1080NT lethal -5%.
Screening NN/C(=C\[N+](=O)[O-])Nc1ccc(Cl)cc1 returned TDP1 cell noCPT inconclusive, HT1080 IDH1KD tx -27%, TDP1 cell CPT inconclusive, IL-1B inflam inh -15, 12-LOX inh 35µM* and HT1080NT lethal -17%.
